The nature of experiment [1]: qHTS for inhibitors of adenylyl cyclases using a fission yeast platform: a pilot screen against the NCATS LOPAC library (AID 1347410). In outline:
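Fission yeast qHTS: CHP2027 cells (AC9-GNAS-PDE4D2, fbp1-GFP), 5x10^6 cells/mL working density, EMM + His/Lys/Ura; LOPAC at up to 57 µM final; 18 h dark, 30C; GFP by laser cytometry. DPI positive control, DMSO vehicle.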
In general terms: qHTS replaces the single test concentration by a dilution series.

Experiment [2] in a line: Validation qHTS assay for inhibitors of Activation Induced Cytidine Deaminase (AID): UDG Counterscreen signal (AID 1347427). The gist of the method: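 Fluorescence at 560 nm excitation, 665 nm emission reports UDG signal after 250 mM NaOH (2x) addition and 30 min. Enzymes (AID 1 uM, UDG 2 U/mL, at 4/3x) preincubated 10 min with compound, then 4 h with 4x 250 nM DJC20/DJC23 substrate at room temperature.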

Activity calls are given as the source filed them. Where a call stands in place of a potency, no number is given. Calls follow the shape of the dose curve; as a rule, active = well fitted curve in the direction sought with a large enough effect; inconclusive = small, poorly fitted or top-dose-only effect, or another doubt; inactive = no such curve, though single readings can be large; an effect the other way counts as inactive or inconclusive.

As to `O=c1[nH]c2ccccc2c2ccccc12`, the result in experiment [1] was inactive. Also, the Potency result in experiment [2] was “inactive”.

As to `Cn1cc(C(=O)OCC2CCN(CCNS(C)(=O)=O)CC2)c2ccccc21`, in experiment [1], the compound was called inactive. In experiment [2], the Potency entry was “inactive”.

Regarding `COc1cc([C@@H]2c3cc4c(cc3[C@H](O)C3COC(=O)[C@@H]32)OCO4)cc(OC)c1OC` (stereo partly specified), the call in experiment [1] was inactive. Besides, the Potency result in experiment [2] was “inactive”.

Take `Brc1c(Br)c(Br)c2[nH]cnc2c1Br`: the Potency entry in experiment [2] is “inactive”.

Turning to `S=C(S)N1CCCC1`, the Potency entry in experiment [2] is “inactive”.

Turning to `O=C(O)c1cccnc1C(=O)O`, the Potency entry in experiment [2] was “inactive”.

`N#CC(C#N)=C(N)/C(C#N)=C/c1ccc(O)cc1`: the call in experiment [1] was inactive. Besides, in experiment [2], the Potency entry is “inactive”.

Source of the values: PubChem BioAssay (NCATS).
